Screens: PubChem, National Center for Advancing Translational Sciences (NCATS)
TDP1 cell CPT = growth inhibition of DT40 Tdp1-/-;hTDP1 cells with camptothecin (screen for TDP1 inhibitors) | hit rate 12% among 420,000 | Potency, µM (highest dose often 46.2 µM), actives largely listed as inhibitors | AID 686979 | chicken DT40 Tdp1-/-;hTDP1 cells + 20 nM CPT, ATP luminescence, 48 h; further: nearly all actives have a fitted effect of over 55% in size
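Chicken DT40 Tdp1-/- cells stably complemented with human TDP1 were seeded at 400 cells/well in medium containing 20 nM camptothecin, exposed to pin-transferred compounds, and grown at 37 °C for at least 48 hr. Viability was read as ATP luminescence.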
DT40 TDP1 no CPT = qHTS for Inhibitors of human tyrosyl-DNA phosphodiesterase 1 (TDP1): qHTS in cells in absence of CPT | DT40 Tdp1-/- hTDP1 cells, no CPT, ATP luminescence, 48 h | hit rate 15% among 420,000 | Potency, µM (top dose mostly 46.2 µM), hits mostly inhibitors | AID 686978, 2013; further: nearly all actives have a fitted effect of over 55% in size
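Chicken DT40 Tdp1-/- cells stably complemented with human TDP1 were seeded at 400 cells/well with DMSO in place of 20 nM camptothecin. After compound pinning, cells grew at least 48 hr at 37 °C; viability read by CellTiter-Glo luminescence.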
HT1080-NT tox = kills 2HG-producing HT-1080-NT fibrosarcoma cells. hit rate 1.6% among 360,000. AID 686970. Potency, µM (top dose mostly 46.1 µM), usual class: cytotoxic. HT-1080-NT fibrosarcoma viability, CellTiter-Glo ATP luminescence, 48 h;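 further: NT is the 2HG producing partner of a matched IDH1 knockdown line; nearly all actives have a fitted effect of over 55% in size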
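Luminescent CellTiter-Glo readout after 48 hours of compound exposure at 37 degrees C defined viability of HT-1080-NT cells. Activity was normalized to DMSO wells and cell-free media wells; concentration-response curves were fitted and assigned curve classes.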
HT1080 IDH1KD tx = HT-1080 IDH1 knockdown cell toxicity (counter line); HT-1080 IDH1 knockdown viability, ATP luminescence, 48 h; Potency, µM (doses to about 46.1 µM), actives largely listed as cytotoxic; hit rate 2% among 360,000; AID 686971
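Viability of IDH1-knockdown HT-1080 fibrosarcoma cells was assessed by CellTiter-Glo after 48 h at 37 °C with titrated compound; concentration-effect curves were classified by fit quality and response size.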
IL1B secr inh = inhibitors of inflammasome signaling (IL-1 beta secretion); THP-1 LPS/ATP IL-1B secretion, AlphaLISA, 16 h; stronger effect = lower value; AID 743279; hit rate 4.7% among 360,000; activity change, % at 57.5 µM; in the data active means activity change below about -50%; inconclusive means mostly about -30% to -49%
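THP-1 cells pretreated 1 hr with compounds (up to 57.5 uM final), then stimulated with LPS (250 ng/mL final) plus ATP (1.25 mM final); secreted IL-1B measured by AlphaLISA after 16 hr, decreased signal indicating inhibition.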
Hits are given with their value; n = inactive; u = inconclusive; x = no result shown. In the library only some 19% were active in any assay of this set; here they are far more common. Unless noted, the call rests on the fitted dose curve; in most records, active means well fitted curve in the direction sought with a large enough effect; inconclusive means small, poorly fitted or top-dose-only effect, or another doubt; inactive means no such curve, though single readings can be large; an effect the other way counts as inactive or inconclusive.

SMILES	TDP1 cell CPT	DT40 TDP1 no CPT	HT1080-NT tox	HT1080 IDH1KD tx	IL1B secr inh
Cc1nn(-c2ccccn2)c2c1C(c1ccccc1Cl)C1=C(N2)c2ccccc2C1=O (centres undefined)	6.5µM	4.6µM	n	n	n
CCC(C(=O)NCc1ccccc1)n1c(CSCCOc2ccccc2)nc2ccccc21 (centres undefined)	23µM	u	n	n	n
CCOC(=O)c1c(S(=O)(=O)N2CCC(C(=O)Nc3ccc(F)cc3F)CC2)c(C)n(C)c1C	n	n	x	x	x
c1nc(SSc2ncc3n[nH]nc3n2)nc2n[nH]nc12	n	n	x	x	x
CC(C)C[C@H]1CNC(=O)C(=O)N1C[C@H]1CCCN1C[C@H](CC(C)C)N1C[C@H](Cc2ccccc2)N(CCc2ccccc2)C(=O)C1=O	21µM	29µM	n	n	n
O=C(Nc1ccc(C(=O)N2CCCc3ccccc32)cc1)c1cccs1	n	u	n	n	-80
COc1ccc(/C=C/C(=O)NC(=S)NNC(=O)c2cccnc2)cc1	u	u	n	n	n
Cc1cccc(C(=O)NCC(=O)NC(C)CCc2ccccc2)c1 (centres undefined)	n	n	n	n	n
CCN(CC(=O)NCc1ccc(Cl)cc1)C(=O)CSCC(=O)Nc1ccc(C)cc1	n	n	n	n	-93.2
COc1ccc(C(CNC(=O)C(CCSC)NC(=O)c2ccccc2OC)N2CCCCC2)cc1 (centres undefined)	u	u	n	n	n
Cn1cc(C(N)=O)c2ccccc21	n	n	n	n	n
CO[C@H]1CN(C)C(=O)c2cc(NC(=O)C3CCOCC3)ccc2OC[C@H](C)N(Cc2nccs2)C[C@H]1C	n	n	n	n	-62
COc1cccc(C2=NN(C(=O)c3ccccc3)C(O)(C(F)(F)F)C2)c1 (centres undefined)	16.4µM	20.6µM	n	n	n
O=C(c1ccc2nc(N3CCOCC3)sc2c1)N1CCC(Cc2ccccc2)CC1	u	23µM	u	n	n
COc1ccc(Cl)cc1NC(=O)CCNC(=O)OCc1ccccc1	n	u	n	n	n
Cc1nn(Cc2ccc(Cl)cc2Cl)c(C)c1NC(=O)c1nn(C)cc1Cl	8.2µM	9.2µM	n	n	n
Cc1cc(/C=C2\NC(=O)N(Cc3ccc(Cl)cc3)C2=O)c(C)n1C	n	u	n	n	n
Cc1ccc(-c2cc(-c3ccccc3)[nH]c(=S)c2C#N)cc1	n	n	n	n	n
COc1ccc(S(=O)(=O)Nc2cccc(-c3ccc(N4CCCCCC4)nn3)c2)c(OC)c1	u	29.1µM	n	n	n
Cn1c(-c2ccccc2)c(Sc2ccccc2)c2cc(-c3ccc4cc[nH]c4c3)ccc21	u	23.1µM	n	n	n
Cc1[nH]c2ccccc2c1C(=O)c1cc(Cc2ccccc2)sc1N	u	16µM	u	u	-51
CC(C)N1CCCC(C)(C(=O)Nc2nc3ccccc3n2C)C1 (centres undefined)	n	n	n	n	n
O=C(Nc1nccs1)C1CCN(S(=O)(=O)c2ccccc2)CC1	n	n	n	n	n
CCOc1ccc(CCNC(=O)C2=C(C)C(=O)OC23CCCCC3)cc1	n	n	x	x	x
O=[N+]([O-])c1ccc(C[n+]2ccc(Cc3ccccc3)cc2)cc1	18µM	10µM	u	n	n
SMILES	TDP1 cell CPT	DT40 TDP1 no CPT	HT1080-NT tox	HT1080 IDH1KD tx	IL1B secr inh
Cc1c(Cc2c(Cl)cccc2Cl)c(=O)ccn1C(C)c1ccccc1 (centres undefined)	u	u	n	u	n
O=C(NCc1nc2ccccc2[nH]1)C1=C[C@@H](c2ccc(Br)cc2)C[C@@H](OCc2ccc(CO)cc2)O1	9.2µM	18µM	n	u	n
O=c1[nH]c2ccccc2nc1-c1nnnn1Cc1ccccc1	n	n	n	n	n
Cc1nn(CCCC(=O)NCc2ccco2)c(=O)c2nn(-c3ccccc3)c(C)c12	n	n	n	n	n
CCCCN(CCCC)C(=O)c1sc2nc(N3CCOCC3)c3c(c2c1N)CCCC3	u	u	n	n	n
CC(C)c1ccc(Nc2c([N+](=O)[O-])c(=O)n(C)c3ccccc23)cc1	n	u	n	n	-65.9
Cc1cc(C)cc(NC(=O)Nc2ccc(-n3ccc(C(F)(F)F)n3)cc2)c1	u	21µM	21µM	23µM	-77
CC(=O)Nc1ccc(S(=O)(=O)Nc2ccc3c(c2)OCCO3)cc1Cl	u	7.3µM	n	u	n
Cc1noc(C)c1C(=O)N1CCC2(CC1)CCN(c1cccc(-c3ccccc3)c1)CC2	u	4.6µM	x	x	x
Cc1cccc(NC(=O)c2ccccc2SCc2ccc(F)cc2)n1	u	15µM	n	n	n
COc1ccc(CNc2nc3ccccc3n2Cc2ccc(Cl)cc2)cc1OC	16µM	13µM	21µM	16µM	-89
C=C1CCC2C(C)(C)[C@H](O)CC[C@@]2(C)[C@@H]1COc1cc(=O)oc2ccccc12 (some centres undefined)	u	u	u	u	n
O=C(NCc1ccc2c(c1)OCO2)C1CCN(S(=O)(=O)c2cccs2)CC1	n	n	n	n	n
CCOc1cc(/C=N/NC(=O)CN(CCc2ccccc2)S(=O)(=O)c2ccc(NC(C)=O)cc2)ccc1O	u	18µM	u	n	u
O=C(NCc1cccs1)c1ccc(Cn2c(SCc3cccc(F)c3)nc3cccnc32)cc1	25.9µM	18.4µM	x	x	x
O=[N+]([O-])c1ccc(N/N=C/c2c[nH]c3ccccc23)cc1	u	16µM	n	u	-90
CCOC(=O)[C@]12CCC=C1N(Cc1ccccc1)C(=O)[C@H](CC(=O)NCc1ccccc1)C2	u	16µM	n	n	n
Cc1ccc(S(=O)(=O)NC(=O)NC2=NC(C)(C)N(c3ccc(Cl)c(Cl)c3)C(N)=N2)cc1	0.92µM	1µM	3.3µM	1.6µM	n
COc1ccccc1Cc1c(-c2cccc(Br)c2)nc2ccc(Cl)cn12	u	u	u	u	n
O=C(c1ccccc1Cl)N1CCN(CCc2ccccn2)CC1	n	n	x	x	x
Cc1ccc2[nH]c(C)c(CC(=O)NCc3ccccc3)c2c1	n	u	n	n	n
COc1ccc(N2CCN(C(=O)COC(=O)CCc3ccccc3OC)CC2)cc1	n	n	n	n	n
COc1cc(C2CC(=O)c3cnc(N4CCN(Cc5ccccc5)CC4)nc3C2)cc(OC)c1OC (centres undefined)	7.3µM	7.3µM	n	n	n
COCCCn1c(SCc2ccccc2)nc2cc(OC)c(OC)cc2c1=N	23.1µM	u	n	n	n
NC(Cc1ccccc1)C(O)(c1ccccc1)c1ccccc1 (centres undefined)	u	u	n	n	u
CCN1CCN(Cc2cccc(Oc3ccc(Cl)cc3)c2)CC1	u	16µM	u	u	n
